Measured values as given in PubChem BioAssay (EPA / NIEHS).
Activity calls are given as the source filed them. Rule for the calls: active = hit-call score of the fitted dose curve at least 0.9, where 1 is the maximum; inactive = score below 0.9.

How the values were obtained:
[1] = ATG_ISRE_CIS: Attagene CIS-FACTORIAL HepG2 Assay for human Interferon Regulatory Factor 1 (IRF1) binding to an Interferon-Stimulated Response Element (ISRE) (AID 2282948); settings: HepG2 ISRE cis-reporter (Attagene), mRNA transcription readout; actives raise or lower the signal
Method in brief: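 Signal reflects induction or loss of ISRE-linked reporter mRNA in transiently transfected HepG2 cells after a 24 h treatment, detected by fluorescent RT-PCR fragments on capillary electrophoresis and normalised to DMSO.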

[2] = ATG_M_32_CIS: Attagene CIS-FACTORIAL HepG2 Assay for M32 Transcription Factor (Internal Marker) (AID 2282949); settings: HepG2 Attagene cis-factorial M32 reporter, mRNA; actives raise or lower the signal;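 note: background control marker of the multiplexed CIS panel rather than a real target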
Method in brief: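 HepG2 human liver cells transiently transfected with cis-promoter-driven multiple reporter transcription units, dosed 24 h. Reporter mRNA quantified by RT-PCR, FAM-labelled primer extension, HpaI digest and capillary electrophoresis; bidirectional fit versus DMSO baseline.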

[3] = ATG_M_06_CIS: Attagene CIS-FACTORIAL HepG2 Assay for M06 Transcription Factor (Internal Marker) (AID 2282950); settings: HepG2 Attagene CIS-FACTORIAL M06 internal marker reporter; actives raise or lower the signal
Method in brief: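 HepG2 cells transiently transfected with cis-regulated multiple reporter transcription units were exposed to chemical for 24 h; reporter mRNA was quantified by RT-PCR, 6-FAM primer labelling, HpaI digestion and capillary electrophoresis, fitted bidirectionally against DMSO.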

[4] = molecular target: Hypoxia-inducible factor 1-alpha (Homo sapiens) (UniProt Q16665); test: ATG_HIF1a_CIS: Attagene CIS-FACTORIAL HepG2 Assay for human Hypoxia Inducible Factor 1 (HIF1A) (AID 2282951); settings: HepG2 Attagene cis-factorial HIF1a reporter transcription; actives raise or lower the signal
Method in brief: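 Endogenous-TF cis reporter readout, human HepG2 cells, 24 h incubation; mRNA detected via RT-PCR and capillary electrophoresis fluorescence; DMSO-normalised bidirectional fitting.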

[5] = molecular target: Hepatocyte nuclear factor 6 (Homo sapiens) (UniProt Q9UBC0); test: ATG_HNF6_CIS: Attagene CIS-FACTORIAL HepG2 Assay for human Hepatocyte Nuclear Factor 6 (HNF6) (AID 2282952); settings: HepG2 Attagene cis-factorial HNF6 reporter transcription; actives raise or lower the signal
Method in brief: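 Endogenous factor activity read in transiently transfected HepG2 via promoter-regulated reporter transcripts. RNA harvested 24 h post-dosing, reverse-transcribed, PCR-amplified, FAM-labelled, HpaI-digested and resolved by capillary electrophoresis; fitted in both directions against DMSO.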

[6] = ATG_MRE_CIS: Attagene CIS-FACTORIAL HepG2 Assay for human Metal Responsive Element (MRE) (AID 2282954); settings: HepG2 MRE cis-reporter transcription, Attagene multiplex; actives raise or lower the signal
Method in brief: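 Endogenous MRE-dependent transcription read as reporter mRNA in transiently transfected human HepG2 cells at 24 h. RNA reverse-transcribed, PCR-amplified, labelled and resolved by capillary electrophoresis; gain or loss relative to DMSO.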

[7] = ATG_PXRE_CIS: Attagene CIS-FACTORIAL HepG2 Assay for human Pregnane X Receptor Element (PXRE) (AID 2282957); settings: HepG2 Attagene CIS-FACTORIAL PXRE reporter, mRNA; actives raise or lower the signal
Method in brief: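 Reporter transcripts under endogenous PXR-responsive cis-regulation quantified from total RNA of transfected HepG2 cells 24 h post-dosing, via RT-PCR with fluorescent primer extension and capillary electrophoresis. Gain or loss of signal fitted against DMSO baseline.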

[8] = ATG_RORE_CIS: Attagene CIS-FACTORIAL HepG2 Assay for human RAR-related Orphan Receptor Element (RORE) (AID 2282959); settings: HepG2 Attagene cis-factorial RORE reporter, mRNA; actives raise or lower the signal
Method in brief: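 Measured here: transcript induction of a cis-regulated reporter in HepG2 cells transiently transfected via FuGene 6. After 24 h, RNA was processed by RT-PCR and fluorescent capillary electrophoresis; DMSO defined baseline activity.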

[9] = ATG_Sox_CIS: Attagene CIS-FACTORIAL HepG2 Assay for human SRY-box transcription factor (SOX) (AID 2282960); settings: HepG2 Attagene cis-factorial SOX reporter, mRNA; actives raise or lower the signal
Method in brief: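 Using transiently transfected HepG2 cells, reporter transcription driven by cis elements was assessed 24 h after dosing. Signal was fluorescence of capillary-separated RT-PCR products, with DMSO defining baseline activity.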

[10] = molecular target: Transcription factor Sp1 (Homo sapiens) (UniProt P08047); test: ATG_Sp1_CIS: Attagene CIS-FACTORIAL HepG2 Assay for human Specificity Protein 1 (Sp1) (AID 2282961); settings: HepG2 Sp1 cis-reporter transcription, actives raise or lower the signal
Method in brief: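 After transient transfection of HepG2 cells with cis-promoter reporter units and 24 h chemical treatment, reporter transcripts were quantified by RT-PCR and capillary electrophoresis fluorescence. Gain- and loss-of-signal fitted against DMSO.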

[11] = ATG_SREBP_CIS: Attagene CIS-FACTORIAL HepG2 Assay for human Sterol Regulatory Element Binding (SREBP) (AID 2282962); settings: HepG2 Attagene cis-factorial SREBP reporter, mRNA; actives raise or lower the signal
Method in brief: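 Values derive from bidirectional curve fitting with DMSO as baseline. The underlying measurement is reporter mRNA from cis-element-regulated units in transiently transfected HepG2, quantified by RT-PCR and capillary electrophoresis after 24 h exposure.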

[12] = molecular target: Signal transducer and activator of transcription 3 (Homo sapiens) (UniProt P40763); test: ATG_STAT3_CIS: Attagene CIS-FACTORIAL HepG2 Assay for human Signal Transducer and Activator of Transcription 3 (STAT3) (AID 2282963); settings: HepG2, Attagene cis-factorial STAT3 reporter transcription; actives raise or lower the signal
Method in brief: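 Readout is reporter transcript quantified by RT-PCR and capillary electrophoresis, with 6-FAM primer extension and HpaI digestion. Total RNA is taken 24 h after dosing transiently transfected HepG2 carrying cis-regulated reporter units. Bidirectional fit against DMSO.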

[13] = ATG_TA_CIS: Attagene CIS-FACTORIAL HepG2 Assay for human TA Basal Promoter (AID 2282964); settings: HepG2 Attagene CIS-factorial TA basal promoter reporter; actives raise or lower the signal
Method in brief: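 HepG2 cells transiently transfected with multiplexed cis-promoter reporter units, dosed 24 h. Reporter mRNA measured by RT-PCR, 6-FAM labelling, HpaI digestion and capillary electrophoresis; bidirectional fit versus DMSO baseline, serving as background control.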

[14] = ATG_TCF_b_cat_CIS: Attagene CIS-FACTORIAL HepG2 Assay for human T-Cell-Factor with beta-catenin (TCF/b-cat) (AID 2282965); settings: HepG2 TCF/beta-catenin cis-reporter transcription, actives raise or lower the signal
Method in brief: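 Endogenous transcription factor activity is captured through cis-promoter reporter constructs transiently introduced into human HepG2 liver cells. Induced reporter mRNA is measured after 24 h and fitted bidirectionally relative to DMSO.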

[15] = ATG_TAL_CIS: Attagene CIS-FACTORIAL HepG2 Assay for human TAL Basal Promoter (AID 2282966); settings: HepG2 Attagene cis-factorial TAL promoter reporter; actives raise or lower the signal;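 note: background control endpoint measuring basal TAL promoter reporter mRNA not a specific factor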
Method in brief: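 Background-control endpoint: basal TAL promoter reporter transcripts in transiently transfected HepG2, measured 24 h after dosing. Read-out by RT-PCR with fluorescent primer extension and capillary electrophoresis; gain or loss of signal fitted relative to DMSO.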

[16] = ATG_TGFb_CIS: Attagene CIS-FACTORIAL HepG2 Assay for human Transforming Growth Factor (TGF) (AID 2282967); settings: HepG2 Attagene CIS TGFb reporter, mRNA transcription; actives raise or lower the signal
Method in brief: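 HepG2 cells transiently transfected with cis-promoter-driven multiplexed reporter units; 24 h compound exposure. Reporter mRNA measured by RT-PCR, 6-FAM labeling, HpaI digestion and capillary electrophoresis; bidirectional fit versus DMSO baseline.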

[17] = molecular target: Heat shock factor protein 1 (Homo sapiens) (UniProt Q00613); test: ATG_HSE_CIS: Attagene CIS-FACTORIAL HepG2 Assay for human Heat Shock Transcription Factor 1 (HSE) (AID 2282953); settings: HepG2 HSE cis-reporter, Attagene RNA transcription; actives raise or lower the signal
Method in brief: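 HepG2 cells transiently transfected with multiple reporter transcription units under cis-regulatory promoter control, measuring endogenous transcription factor activity. After 24 h chemical exposure, reporter mRNA quantified by RT-PCR, fluorescent labelling, HpaI digestion and capillary electrophoresis; bidirectional fit versus DMSO.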

[18] = molecular target: Paired box protein Pax-6 (Homo sapiens) (UniProt P26367); test: ATG_Pax6_CIS: Attagene CIS-FACTORIAL HepG2 Assay for human Paired Box 6 (PAX6) (AID 2282956); settings: HepG2 CIS-FACTORIAL PAX6 reporter transcription, RNA readout; actives raise or lower the signal
Method in brief: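 Values derive from bidirectional curve fitting of reporter mRNA signal relative to DMSO. HepG2 cells bearing transfected cis-regulated MRTUs were exposed for 24 h; transcripts were read by RT-PCR and capillary electrophoresis.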

[19] = ATG_PBREM_CIS: Attagene CIS-FACTORIAL HepG2 Assay for human Phenobarbital-responsive Enhancer Module (PBREM) (AID 2282955); settings: HepG2 PBREM cis-reporter, Attagene multiplexed transcription; actives raise or lower the signal
Method in brief: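 Readout: reporter mRNA, fluorescent RT-PCR fragments separated by capillary electrophoresis. System: HepG2 transiently transfected with cis-regulated reporter units. Exposure: 24 h. Analysis: bidirectional, DMSO baseline.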

[20] = ATG_PPRE_CIS: Attagene CIS-FACTORIAL HepG2 Assay for human Peroxisome Proliferator-activated Response Element (PPRE) (AID 2282958); settings: HepG2 PPRE cis-element reporter, Attagene transcription factor profiling; actives raise or lower the signal
Method in brief: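 After human HepG2 hepatoma cells were transiently transfected with cis-promoter reporter constructs, they were exposed to test chemicals for 24 hours. Reporter RNA was then reverse-transcribed, PCR-amplified, FAM-labeled, HpaI-digested and quantified by capillary electrophoresis.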

Measured: AC50

Sequence of Heat shock factor protein 1 (Homo sapiens) (Q00613 whole entry, looked up): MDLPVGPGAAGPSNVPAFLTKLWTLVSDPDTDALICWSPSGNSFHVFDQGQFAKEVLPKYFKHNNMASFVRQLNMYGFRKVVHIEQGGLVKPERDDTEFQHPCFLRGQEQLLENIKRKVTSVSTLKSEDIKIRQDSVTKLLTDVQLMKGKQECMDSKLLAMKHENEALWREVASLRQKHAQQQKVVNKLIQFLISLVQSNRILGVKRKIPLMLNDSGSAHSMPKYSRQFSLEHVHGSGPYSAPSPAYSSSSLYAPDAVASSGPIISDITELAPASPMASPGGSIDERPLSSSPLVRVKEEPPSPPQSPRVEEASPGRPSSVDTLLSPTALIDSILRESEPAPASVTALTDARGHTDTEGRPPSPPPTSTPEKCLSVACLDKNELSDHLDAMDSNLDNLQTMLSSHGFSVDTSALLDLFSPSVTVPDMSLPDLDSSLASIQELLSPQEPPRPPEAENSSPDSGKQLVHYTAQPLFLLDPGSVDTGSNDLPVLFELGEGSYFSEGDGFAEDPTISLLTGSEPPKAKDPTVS
Sequence of Paired box protein Pax-6 (Homo sapiens) (P26367 whole entry, looked up): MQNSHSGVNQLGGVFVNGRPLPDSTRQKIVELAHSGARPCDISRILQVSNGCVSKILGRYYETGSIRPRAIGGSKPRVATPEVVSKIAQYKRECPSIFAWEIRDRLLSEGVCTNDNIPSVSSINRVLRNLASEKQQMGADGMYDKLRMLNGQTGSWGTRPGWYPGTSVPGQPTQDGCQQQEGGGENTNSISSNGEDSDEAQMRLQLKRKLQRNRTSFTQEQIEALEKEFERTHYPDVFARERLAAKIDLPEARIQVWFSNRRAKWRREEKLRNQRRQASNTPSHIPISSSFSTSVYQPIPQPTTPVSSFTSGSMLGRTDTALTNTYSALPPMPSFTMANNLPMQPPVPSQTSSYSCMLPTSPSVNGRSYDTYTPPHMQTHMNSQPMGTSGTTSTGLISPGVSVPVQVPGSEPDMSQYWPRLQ
Sequence of Hypoxia-inducible factor 1-alpha (Homo sapiens) (Q16665 whole entry, looked up): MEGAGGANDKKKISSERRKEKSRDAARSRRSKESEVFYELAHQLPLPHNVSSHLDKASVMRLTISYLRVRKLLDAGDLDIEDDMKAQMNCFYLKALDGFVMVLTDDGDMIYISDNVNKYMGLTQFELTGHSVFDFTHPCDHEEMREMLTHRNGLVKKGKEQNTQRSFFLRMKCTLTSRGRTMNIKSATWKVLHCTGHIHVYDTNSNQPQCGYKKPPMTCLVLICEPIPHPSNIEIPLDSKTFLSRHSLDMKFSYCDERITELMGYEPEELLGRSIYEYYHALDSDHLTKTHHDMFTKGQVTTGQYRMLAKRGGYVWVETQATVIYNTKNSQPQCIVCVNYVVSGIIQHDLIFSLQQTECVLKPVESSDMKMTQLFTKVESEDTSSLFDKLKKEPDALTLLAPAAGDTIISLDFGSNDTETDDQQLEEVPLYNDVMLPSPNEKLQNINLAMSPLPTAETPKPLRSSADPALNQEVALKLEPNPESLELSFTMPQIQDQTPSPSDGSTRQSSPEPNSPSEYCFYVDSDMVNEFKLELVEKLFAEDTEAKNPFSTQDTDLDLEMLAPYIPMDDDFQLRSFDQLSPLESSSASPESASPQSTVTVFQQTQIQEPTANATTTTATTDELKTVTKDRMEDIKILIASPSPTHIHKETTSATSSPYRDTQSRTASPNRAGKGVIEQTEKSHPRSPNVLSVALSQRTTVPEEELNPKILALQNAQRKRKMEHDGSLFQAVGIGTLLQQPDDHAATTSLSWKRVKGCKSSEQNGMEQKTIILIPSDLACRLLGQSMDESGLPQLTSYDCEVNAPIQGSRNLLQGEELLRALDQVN
Sequence of Hepatocyte nuclear factor 6 (Homo sapiens) (Q9UBC0 whole entry, looked up): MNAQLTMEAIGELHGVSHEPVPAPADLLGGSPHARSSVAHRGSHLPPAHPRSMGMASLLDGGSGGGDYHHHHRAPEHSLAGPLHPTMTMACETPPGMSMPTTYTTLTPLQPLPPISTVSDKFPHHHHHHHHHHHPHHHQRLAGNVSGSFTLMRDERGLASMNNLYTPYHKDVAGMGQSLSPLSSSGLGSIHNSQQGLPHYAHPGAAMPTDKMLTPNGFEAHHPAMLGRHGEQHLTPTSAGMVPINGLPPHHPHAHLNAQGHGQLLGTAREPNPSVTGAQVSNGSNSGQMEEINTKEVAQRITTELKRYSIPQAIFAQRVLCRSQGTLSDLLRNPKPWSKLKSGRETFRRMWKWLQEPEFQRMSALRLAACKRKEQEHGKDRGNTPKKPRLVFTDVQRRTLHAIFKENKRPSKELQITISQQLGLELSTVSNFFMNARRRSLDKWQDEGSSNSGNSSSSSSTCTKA
Sequence of Transcription factor Sp1 (Homo sapiens) (P08047 whole entry, looked up): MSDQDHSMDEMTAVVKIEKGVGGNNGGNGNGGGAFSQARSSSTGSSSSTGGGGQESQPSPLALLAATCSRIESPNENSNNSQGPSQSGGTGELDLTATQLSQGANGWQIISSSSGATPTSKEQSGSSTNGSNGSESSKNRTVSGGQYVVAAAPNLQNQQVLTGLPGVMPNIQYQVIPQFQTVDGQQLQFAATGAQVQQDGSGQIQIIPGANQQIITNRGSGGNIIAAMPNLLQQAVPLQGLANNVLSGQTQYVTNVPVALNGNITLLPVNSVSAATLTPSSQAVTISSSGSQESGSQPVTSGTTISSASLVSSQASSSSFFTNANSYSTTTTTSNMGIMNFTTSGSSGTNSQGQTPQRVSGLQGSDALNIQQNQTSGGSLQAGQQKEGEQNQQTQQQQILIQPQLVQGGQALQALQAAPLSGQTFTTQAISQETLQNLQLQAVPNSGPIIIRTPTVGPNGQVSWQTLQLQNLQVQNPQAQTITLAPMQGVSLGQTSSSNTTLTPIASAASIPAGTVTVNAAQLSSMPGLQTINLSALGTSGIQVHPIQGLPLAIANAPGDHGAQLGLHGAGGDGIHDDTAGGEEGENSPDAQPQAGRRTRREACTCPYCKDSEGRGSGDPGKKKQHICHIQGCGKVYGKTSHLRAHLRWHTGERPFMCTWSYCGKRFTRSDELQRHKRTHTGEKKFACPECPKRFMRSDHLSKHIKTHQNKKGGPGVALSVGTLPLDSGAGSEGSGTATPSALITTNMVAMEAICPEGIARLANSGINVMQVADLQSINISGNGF
Sequence of Signal transducer and activator of transcription 3 (Homo sapiens) (P40763 whole entry, looked up): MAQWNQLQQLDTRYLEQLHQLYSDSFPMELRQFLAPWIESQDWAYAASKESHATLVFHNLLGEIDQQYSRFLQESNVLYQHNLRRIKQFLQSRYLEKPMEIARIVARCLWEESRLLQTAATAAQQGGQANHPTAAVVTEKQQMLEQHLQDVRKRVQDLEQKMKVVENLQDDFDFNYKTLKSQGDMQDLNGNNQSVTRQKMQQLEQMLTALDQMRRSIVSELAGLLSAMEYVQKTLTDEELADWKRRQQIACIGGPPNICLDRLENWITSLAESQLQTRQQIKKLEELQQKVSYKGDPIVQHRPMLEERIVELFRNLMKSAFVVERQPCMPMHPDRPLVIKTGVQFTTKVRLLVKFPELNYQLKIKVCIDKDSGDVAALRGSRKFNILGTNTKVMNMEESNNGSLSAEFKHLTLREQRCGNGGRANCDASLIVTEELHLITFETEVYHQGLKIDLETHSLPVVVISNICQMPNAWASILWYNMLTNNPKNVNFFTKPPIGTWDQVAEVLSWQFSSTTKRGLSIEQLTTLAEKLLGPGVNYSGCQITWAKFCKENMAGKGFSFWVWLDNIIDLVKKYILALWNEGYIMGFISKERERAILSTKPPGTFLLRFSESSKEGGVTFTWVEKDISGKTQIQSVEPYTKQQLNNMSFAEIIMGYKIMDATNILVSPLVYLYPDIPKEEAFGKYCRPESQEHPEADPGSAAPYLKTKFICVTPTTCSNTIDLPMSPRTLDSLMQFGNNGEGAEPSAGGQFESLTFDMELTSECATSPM

CC(F)(F)CC(F)(F)F
not listed: [17] | [18] | [19] | [20]
inactive: all other assays above

O=C(O)COc1cc(Cl)c(Cl)cc1Cl
not listed: [5] | [15] | [19] | [20]
inactive: all other assays above

CC(C)(C)c1ccc(CCOc2ncnc3ccccc23)cc1
active: [7] 34.7 µM
not listed: [5] | [14] | [15] | [20]
inactive: all other assays above

Cl[C@H]1OCCO[C@@H]1Cl
active: [4] 49.6 µM
not listed: [5] | [14] | [15]
inactive: all other assays above

O=C(O)CC(O)(CC(=O)O)C(=O)O
not listed: [4] | [16]
inactive: all other assays above

C=CC(=O)OCC(COC(=O)C=C)(COC(=O)C=C)COC(=O)C=C
active: [1] 5.34 µM | [17] 56.5 µM | [6] 8.5 µM | [8] 8.19 µM | [10] 8.41 µM
not listed: [5] | [14] | [18]
inactive: all other assays above
